Laboratory results taken from ChEMBL document CHEMBL1157539, “Thousands of chemical starting points for antimalarial lead identification” (Nature, 2010).

How the values were obtained:
Type in all cases: functional
Plasmodium falciparum [1] = assay: GSK_TCMDC: Inhibition of Plasmodium falciparum 3D7 in whole red blood cells, using parasite LDH activity as an index of growth. Test compounds present at 2uM
Plasmodium falciparum [2] = assay: GSK_TCMDC: Inhibition of Plasmodium falciparum Dd2 in whole red blood cells, using parasite LDH activity as an index of growth. Test compounds present at 2uM
HepG2 = assay: GSK_TCMDC: Percent inhibition of human HepG2 cell line. Test compounds present at 10uM.

Work on `Cc1ccc(CN2CCCN(Cc3cccc(NC(=O)c4cc5ccccc5s4)c3)CC2)cc1.O=C(O)C(F)(F)F` yielded an Inhibition (Plasmodium falciparum [1]) of 87%, an Inhibition (Plasmodium falciparum [2]) of 28% and an Inhibition (HepG2) of 32%.
`COc1cccc2cc(C(=O)N[C@@H](CC(C)C)C(=O)Nc3cc(F)ccc3Br)oc12` gave an Inhibition (Plasmodium falciparum [1]) of 87%, an Inhibition (Plasmodium falciparum [2]) of 45% and an Inhibition (HepG2) of 7%.
`COc1ccc2c(-c3ccccc3)noc2c1` showed an Inhibition (Plasmodium falciparum [1]) of 98%, an Inhibition (Plasmodium falciparum [2]) of 34% and an Inhibition (HepG2) of 0%.
`Cc1ccc2oc3cc(-c4nnn[nH]4)ccc3c(=O)c2c1` was tested, and the Inhibition (Plasmodium falciparum [1]) was 97%, the Inhibition (Plasmodium falciparum [2]) was 96% and the Inhibition (HepG2) was 2%.
Work on `CC(C)C[C@H](NC(=O)[C@H](Cc1ccccc1)NC(=O)CCN1C(=O)COc2ccc(C(=O)O)cc21)C(=O)NC(CC1CCCCC1)C(O)CC(=O)NCCCn1ccnc1.Cl.O` (stereo not given in full) yielded an Inhibition (Plasmodium falciparum [1]) of 99%, an Inhibition (Plasmodium falciparum [2]) of 0% and an Inhibition (HepG2) of 0%.
Molecule `CCNc1cc(C(=O)N[C@@H](Cc2ccccc2)[C@H](O)CNC(C)(C)CSCC(C)C)cc(N2CCCC2=O)c1` has an Inhibition (Plasmodium falciparum [1]) of 100%, an Inhibition (Plasmodium falciparum [2]) of 97% and an Inhibition (HepG2) of 0%.
Work on `COc1ccc2c(c1)Sc1ccccc1C(N1CCN(CCO)CC1)C2.Cl` (stereo not given) yielded an Inhibition (Plasmodium falciparum [1]) of 95%, an Inhibition (Plasmodium falciparum [2]) of 4% and an Inhibition (HepG2) of 11%.
Molecule `CC(C)(C(=O)Nc1ccc(C2CCC(NCC3CC3)CC2)c(Cl)c1)c1cccc(OC(F)F)c1` (stereo not given) has an Inhibition (Plasmodium falciparum [1]) of 99%, an Inhibition (Plasmodium falciparum [2]) of 23% and an Inhibition (HepG2) of 34%.
`Cc1ccc(CN2CCC(C(=O)Nc3ccc(-c4cc5ccccc5[nH]4)cc3)CC2)o1` showed an Inhibition (Plasmodium falciparum [1]) of 92%, an Inhibition (Plasmodium falciparum [2]) of 40% and an Inhibition (HepG2) of 19%.
Work on `OCCn1c(CNCCCNc2nc3ccccc3[nH]2)cc2c(Cl)cc(Cl)cc21` yielded an Inhibition (Plasmodium falciparum [1]) of 95%, an Inhibition (Plasmodium falciparum [2]) of 0% and an Inhibition (HepG2) of 29%.
